Assay results reported in PubChem BioAssay.
A number with no mark means an inactive call. The list shows a part of the results. Activity calls are given as the source filed them.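 Rule for the calls, unless noted: active = mean inhibition above about 50% in the one-dose retest (limit read from the data); inactive = the rest.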

Molecular target: Sentrin-specific protease 7 (Homo sapiens) (UniProt Q9BQF6)
Assay: human SENP7 peptidase blockers, hit retest – biochemical, luminescence, single concentration, confirmation (AID 488917)
Details: recombinant SENP7, Z-RLRGG-aminoluciferin luminescence, 40 min; at 12.5 µM; hits give high values

Sentrin-specific protease 7 (Homo sapiens), sequence (Q9BQF6 706-1050 limits assumed): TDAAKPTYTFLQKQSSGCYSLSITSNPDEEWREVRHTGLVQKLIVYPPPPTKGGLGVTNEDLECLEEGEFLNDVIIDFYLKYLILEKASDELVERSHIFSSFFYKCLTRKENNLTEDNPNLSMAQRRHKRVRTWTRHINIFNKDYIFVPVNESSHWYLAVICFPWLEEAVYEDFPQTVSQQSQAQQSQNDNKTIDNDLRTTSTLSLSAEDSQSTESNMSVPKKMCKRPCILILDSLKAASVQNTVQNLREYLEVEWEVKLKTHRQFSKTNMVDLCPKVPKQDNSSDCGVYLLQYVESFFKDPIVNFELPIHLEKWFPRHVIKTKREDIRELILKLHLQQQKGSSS

| Compound | inhibition |
| --- | --- |
| c1ccc2[nH]c(-c3nc4ccccc4[nH]3)nc2c1 | 77.8% (active) |
| CCCOc1ccc(C(=O)NCCc2ccccc2)cc1 | 88.3% (active) |
| O=C(Nc1ccc2sc3ccccc3c(=O)c2c1)c1ccccc1Cl | 13.5% |
| O=c1oc2ccccc2cc1-c1cn(-c2ccccc2)c(=S)[nH]1 | 81.7% (active) |
| O=C(Nc1nc2ccccc2s1)c1ccc2c(c1)OCO2 | 97.4% (active) |
| O=C(Nc1ccc2c(c1)CCC2)c1ccc(Br)s1 | 73.3% (active) |
| CCc1ccc2oc(-c3ccc(N)cc3)nc2c1 | 100% (active) |
| Cc1cccc(/C(N)=N/OC(=O)c2ccccc2Cl)c1 | 102% (active) |

Molecular target: Caspase-3 (Homo sapiens) (UniProt P42574)
Sequence (P42574 28-227 limits assumed): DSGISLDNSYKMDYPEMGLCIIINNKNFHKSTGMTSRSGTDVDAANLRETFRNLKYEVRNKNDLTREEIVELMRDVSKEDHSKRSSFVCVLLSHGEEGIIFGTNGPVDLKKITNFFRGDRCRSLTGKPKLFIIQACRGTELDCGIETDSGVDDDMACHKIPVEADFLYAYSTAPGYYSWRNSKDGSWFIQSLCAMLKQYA
Assay: human caspase-3 activity blockade, out-of-family – biochemical, single concentration, selectivity assay for SENP inhibitor project, confirmation (AID 488918;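 active = mean inhibition above about 50%, limit read from the data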;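 note: plate controls were enzyme with DMSO for no effect and wells without caspase-3 for full effect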)
Details: purified caspase-3, Z-DEVD-aminoluciferin luminescence, 60 min; at 12.5 µM; hits give high values

| Compound | inhibition |
| --- | --- |
| c1ccc2[nH]c(-c3nc4ccccc4[nH]3)nc2c1 | 77.3% (active) |
| CCCOc1ccc(C(=O)NCCc2ccccc2)cc1 | 78% (active) |
| O=C(Nc1ccc2sc3ccccc3c(=O)c2c1)c1ccccc1Cl | 24.3% |
| O=c1oc2ccccc2cc1-c1cn(-c2ccccc2)c(=S)[nH]1 | 81.8% (active) |
| O=C(Nc1nc2ccccc2s1)c1ccc2c(c1)OCO2 | 84.8% (active) |
| O=C(Nc1ccc2c(c1)CCC2)c1ccc(Br)s1 | 47% |
| CCc1ccc2oc(-c3ccc(N)cc3)nc2c1 | 84.1% (active) |
| Cc1cccc(/C(N)=N/OC(=O)c2ccccc2Cl)c1 | 97.2% (active) |

System: not listed separately
Assay: Ultra-Glo luciferase signal interference – biochemical, single concentration, SENP8 reaction pre-completed, artefact control for SENP inhibitor project, confirmation (AID 488919;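 active = mean inhibition above about 50% when retested at one dose, limit read from the data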;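 note: plate controls were DMSO wells with completed reaction for no effect and substrate without enzyme for full effect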)
Details: Pre-incubated SENP8/Z-RLRGG-aminoluciferin, luciferase luminescence interference; at 12.5 µM; hits give high values

| Compound | inhibition |
| --- | --- |
| c1ccc2[nH]c(-c3nc4ccccc4[nH]3)nc2c1 | 50.8% (active) |
| CCCOc1ccc(C(=O)NCCc2ccccc2)cc1 | -5.4% |
| O=C(Nc1ccc2sc3ccccc3c(=O)c2c1)c1ccccc1Cl | 4.3% |
| O=c1oc2ccccc2cc1-c1cn(-c2ccccc2)c(=S)[nH]1 | 19.1% |
| O=C(Nc1nc2ccccc2s1)c1ccc2c(c1)OCO2 | 18.6% |
| O=C(Nc1ccc2c(c1)CCC2)c1ccc(Br)s1 | 24.2% |
| CCc1ccc2oc(-c3ccc(N)cc3)nc2c1 | 94.5% (active) |
| Cc1cccc(/C(N)=N/OC(=O)c2ccccc2Cl)c1 | 96.8% (active) |

Molecular target: Protein Mdm4 (Homo sapiens) + E3 ubiquitin-protein ligase Mdm2 (Homo sapiens) (UniProt O15151+Q00987)
Sequence (O15151 whole entry, looked up): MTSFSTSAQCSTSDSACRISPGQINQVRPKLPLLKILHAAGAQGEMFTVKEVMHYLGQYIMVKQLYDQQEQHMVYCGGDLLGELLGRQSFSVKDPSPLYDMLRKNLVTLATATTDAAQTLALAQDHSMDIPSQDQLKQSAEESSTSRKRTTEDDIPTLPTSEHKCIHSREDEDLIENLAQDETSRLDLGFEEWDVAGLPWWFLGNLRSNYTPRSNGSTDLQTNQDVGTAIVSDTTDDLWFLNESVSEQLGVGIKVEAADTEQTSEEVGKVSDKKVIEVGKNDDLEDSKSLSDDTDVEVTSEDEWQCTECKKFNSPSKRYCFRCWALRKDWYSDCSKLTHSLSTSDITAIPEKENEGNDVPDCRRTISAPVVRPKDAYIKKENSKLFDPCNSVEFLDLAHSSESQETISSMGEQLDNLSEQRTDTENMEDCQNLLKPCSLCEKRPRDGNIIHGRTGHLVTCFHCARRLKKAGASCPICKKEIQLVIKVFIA
Sequence (Q00987 whole entry, looked up): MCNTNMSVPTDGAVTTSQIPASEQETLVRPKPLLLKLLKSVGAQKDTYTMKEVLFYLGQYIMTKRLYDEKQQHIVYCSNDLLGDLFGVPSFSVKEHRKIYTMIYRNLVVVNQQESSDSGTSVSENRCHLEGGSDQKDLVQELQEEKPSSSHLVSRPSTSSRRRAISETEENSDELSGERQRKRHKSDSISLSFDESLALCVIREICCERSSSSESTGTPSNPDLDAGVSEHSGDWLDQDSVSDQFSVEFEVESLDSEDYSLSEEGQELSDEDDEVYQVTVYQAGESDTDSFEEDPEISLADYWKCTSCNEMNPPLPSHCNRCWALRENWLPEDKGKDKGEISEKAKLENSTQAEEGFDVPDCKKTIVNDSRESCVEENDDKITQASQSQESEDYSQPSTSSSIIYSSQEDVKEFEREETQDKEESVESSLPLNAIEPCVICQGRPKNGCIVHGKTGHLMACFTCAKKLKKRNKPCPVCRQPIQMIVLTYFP
Assay: human Mdm2/MdmX binding disruption – cell-based, luminescence, single concentration, set 2, confirmation (AID 504601;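 active = mean inhibition of the luminescence signal across two replicates at or above 26 percent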)
Details: SaOS-2 split-luciferase Mdm2/MdmX complementation, at 8 µM, hits give high values

| Compound | inhibition |
| --- | --- |
| C=C(C)C(=O)O[C@H]1C/C(C)=C\C(=O)/C=C(\C)[C@H](O)[C@@H]2OC(=O)C(=C)[C@@H]21 | 103% (active) |
| NC(N)=N/N=C/c1ccc(OCc2ccc(Cl)cc2Cl)cc1 | 102% (active) |
| COc1ccc2cc1Oc1ccc(cc1)C[C@H]1c3cc(c(OC)cc3CCN1C)Oc1c(O)c(OC)cc3c1[C@H](C2)N(C)CC3 | 104% (active) |
| OCCCNc1nccc(-c2cc(Nc3cccc(Cl)c3)ncn2)n1 | 102% (active) |
| O=c1oc2ccccc2cc1-c1cn(-c2ccccc2)c(=S)[nH]1 | 92% (active) |
| COc1ccccc1-n1nnnc1S(=O)(=O)Cc1ccc(Cl)cc1 | 103% (active) |

System: not listed separately
Assay: Brca1-Bard1 BiLC signal decrease – luminescence, single concentration, counter-screen for Mdm2/MdmX interaction inhibitor project, confirmation (AID 504668; call rule not given here)
Details: Brca1/Bard1 bimolecular luciferase complementation counterscreen, at 8 µM, hits give high values

| Compound | inhibition |
| --- | --- |
| Clc1cccc(Cl)c1OCCOCCNCc1ccccc1 | 33% (active) |
| COC(=O)Cc1[nH]n(-c2nc3ccccc3s2)c(=O)c1C(C)=Nc1ccc(OC)cc1 | 26.2% (active) |
| COc1ccc(Nc2ncnc3ccc(Br)cc23)c(OC)c1 | 24.3% (active) |
| CCN1/C(=C\c2ccc3ccccc3[n+]2CC)Sc2cc(C)ccc21 | 25% (active) |
| COc1cccc(/C=N/NC(=O)c2[nH]nc3c2CCc2ccccc2-3)c1O | 27% (active) |

System: not listed separately
Assay: inhibition of PEG-3 promoter luciferase signal – cell-based, HeLa, luciferase reporter, single concentration, confirmation (AID 602417;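 active = at 20 µM dose, 40% or more inhibition averaged across four replicates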)
Details: HeLa PEG-Prom luciferase reporter, luminescence, overnight; at 20 µM; hits give high values

| Compound | inhibition |
| --- | --- |
| COC(=O)Cc1[nH]n(-c2nc3ccccc3s2)c(=O)c1C(C)=Nc1ccc(OC)cc1 | 86.3% (active) |
| COc1ccc(Nc2ncnc3ccc(Br)cc23)c(OC)c1 | 87.9% (active) |
| OCCCNc1nccc(-c2cc(Nc3cccc(Cl)c3)ncn2)n1 | 97.6% (active) |
| CC(C)(C)c1ccc(Oc2ccc(N)cc2)cc1 | 86.3% (active) |

System: not listed separately
Assay: HIF-2a driven luciferase blockers, single dose – luminescence, 786-0 RCC cells, confirmation (AID 651580;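 active = mean inhibition across four replicates of at least 40 percent at the single tested concentration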)
Details: HIF-2a luciferase reporter luminescence, overnight, at 18.8 µM, hits give high values

| Compound | inhibition |
| --- | --- |
| COC(=O)Cc1[nH]n(-c2nc3ccccc3s2)c(=O)c1C(C)=Nc1ccc(OC)cc1 | 82.3% (active) |
| C=C(C)C(=O)O[C@H]1C/C(C)=C\C(=O)/C=C(\C)[C@H](O)[C@@H]2OC(=O)C(=C)[C@@H]21 | 61.8% (active) |
| COc1ccc(Nc2ncnc3ccc(Br)cc23)c(OC)c1 | 91.3% (active) |
| COc1ccccc1-n1nnnc1S(=O)(=O)Cc1ccc(Cl)cc1 | 70.5% (active) |

System: not listed separately
Assay: HIF-1a luciferase reporter signal reduction – MiaPaCa-2 cells, single concentration, counter-screen for HIF-2a inhibitor project, confirmation (AID 651589;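 active = mean inhibition of the reporter signal across four replicates at the single tested dose of 50% or more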)
Details: MiaPaCa-2 HIF-1a luciferase reporter, desferoxamine, overnight; at 18.8 µM; hits give high values

| Compound | inhibition |
| --- | --- |
| COC(=O)Cc1[nH]n(-c2nc3ccccc3s2)c(=O)c1C(C)=Nc1ccc(OC)cc1 | 92.7% (active) |
| C=C(C)C(=O)O[C@H]1C/C(C)=C\C(=O)/C=C(\C)[C@H](O)[C@@H]2OC(=O)C(=C)[C@@H]21 | 108% (active) |
| COc1ccc(Nc2ncnc3ccc(Br)cc23)c(OC)c1 | 102% (active) |
| COc1ccccc1-n1nnnc1S(=O)(=O)Cc1ccc(Cl)cc1 | 102% (active) |

Molecular target: COP9 signalosome complex subunit 5 (Homo sapiens) (UniProt Q92905)
Sequence (Q92905 whole entry, looked up, one chain of several): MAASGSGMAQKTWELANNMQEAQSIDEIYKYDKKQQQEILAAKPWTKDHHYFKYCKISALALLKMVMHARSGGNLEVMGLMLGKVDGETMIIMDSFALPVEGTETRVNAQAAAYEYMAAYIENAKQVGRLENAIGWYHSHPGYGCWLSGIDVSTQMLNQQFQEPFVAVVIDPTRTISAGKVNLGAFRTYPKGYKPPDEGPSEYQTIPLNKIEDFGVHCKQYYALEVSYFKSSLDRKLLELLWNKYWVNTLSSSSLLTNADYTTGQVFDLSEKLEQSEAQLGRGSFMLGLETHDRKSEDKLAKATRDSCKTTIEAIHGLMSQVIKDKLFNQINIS
Assay: blockers of CSN-driven cullin deneddylation – biochemical, fluorescence polarization, single concentration, SCF-Nedd8OG substrate, confirmation (AID 720654; in the data active = inhibition above about 50%;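 note: 0% = DMSO with enzyme and 100% = no enzyme wells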)
Details: Csn5 deneddylation of SCF-Nedd8OG, 90 min, at 16.6 µM, hits give high values

| Compound | inhibition |
| --- | --- |
| CC[n+]1cc(C)ccc1/C=C/c1ccc(N(C)C)cc1 | 56.8% (active) |
| CCN1/C(=C\c2ccc3ccccc3[n+]2CC)Sc2cc(C)ccc21 | 24% |
| COc1cccc(/C=N/NC(=O)c2[nH]nc3c2CCc2ccccc2-3)c1O | 20.6% |

Molecular target: 72 kDa type IV collagenase (Homo sapiens) (UniProt P08253)
Sequence (P08253 whole entry, looked up): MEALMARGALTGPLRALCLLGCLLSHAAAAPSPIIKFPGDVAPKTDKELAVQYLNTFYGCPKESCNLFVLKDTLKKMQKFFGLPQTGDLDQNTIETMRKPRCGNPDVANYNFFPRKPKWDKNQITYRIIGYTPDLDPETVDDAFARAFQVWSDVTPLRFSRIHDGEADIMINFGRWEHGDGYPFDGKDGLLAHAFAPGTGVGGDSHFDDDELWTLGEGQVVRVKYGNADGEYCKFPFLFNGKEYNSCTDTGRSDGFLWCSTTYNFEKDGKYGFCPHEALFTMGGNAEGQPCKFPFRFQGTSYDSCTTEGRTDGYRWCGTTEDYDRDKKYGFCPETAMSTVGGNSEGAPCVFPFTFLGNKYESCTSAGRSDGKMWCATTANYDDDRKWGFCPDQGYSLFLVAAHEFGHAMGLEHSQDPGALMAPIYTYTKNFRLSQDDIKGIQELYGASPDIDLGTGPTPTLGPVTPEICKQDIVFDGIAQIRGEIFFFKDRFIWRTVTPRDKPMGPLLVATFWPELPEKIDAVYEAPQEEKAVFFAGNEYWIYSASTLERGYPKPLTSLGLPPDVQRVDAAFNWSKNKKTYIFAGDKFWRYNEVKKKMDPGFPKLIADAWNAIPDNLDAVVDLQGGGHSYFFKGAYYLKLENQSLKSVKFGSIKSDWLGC
Assay: human MMP-2 inhibitors, single-point check – biochemical, fluorescence, single concentration, counter-screen for CSN deneddylation inhibitor project, confirmation (AID 720655;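 active = corrected plate-normalized z-score of 5 or more, or -5 or less, or inhibition of 15% or more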;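 note: plate controls were DMSO wells with enzyme for no effect and buffer wells lacking MMP-2 for full effect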)
Details: recombinant MMP-2, FRET substrate fluorescence, 60 min; at 16.6 µM

| Compound | inhibition |
| --- | --- |
| CC[n+]1cc(C)ccc1/C=C/c1ccc(N(C)C)cc1 | -78.8% (active) |
| CCN1/C(=C\c2ccc3ccccc3[n+]2CC)Sc2cc(C)ccc21 | -3.14% |
| Cn1ccc(=Nc2ccc(NC(=O)c3ccc(N=c4ccn(C)c5ccc([N+](=O)[O-])cc45)cc3)cc2)cc1 | 61.8% (active) |
| COc1cccc(/C=N/NC(=O)c2[nH]nc3c2CCc2ccccc2-3)c1O | 34.7% (active) |
